Here are results for 35 compounds from PubChem BioAssay (NCI).

Each structure is given as a SMILES string. This is part of a sample that, as a whole, favours compounds with a hit. Of some 83,000 tested, about 20% had one in any assay.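 How to read the values: 0–100, growth inhibition (40 = 60% inhibited); 0, no net growth; -100 to 0, cell death (-40 = 40% of starting cells died; -100 = all dead).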 A number with no mark means an inactive call. Calls of active or inactive are those of the source. How the source made its calls: active means growth percent below 10; inactive means the rest.

For one assay, the system named is CAKI-1 renal. Nature of the assay: NCI-60 one-dose screen, 48 h (100 = growth as untreated, 0 = no growth, -100 = all killed). Conditions: 10 µM unless noted.
Take `COc1ccc(C(=O)CSc2nc(-c3cc(OC)ccc3OC)cc(-c3ccc(Cl)cc3)c2C#N)cc1`: the growth was 64.9%.

As for `Cc1cc(C)c(S(=O)(=O)Oc2ccccc2[N+](=O)[O-])c(C)c1`, the growth was 24%.

`O=C(CCN1CCCC1)Nc1ccc2c(NCc3ccccc3)c3ccccc3nc2c1`: the growth is 5.35% (active).

Regarding `CCN(CC)c1ccc(/C=N/NC(=O)CSc2nc3ccccc3c(=O)n2CCc2ccc(S(N)(=O)=O)cc2)c(O)c1`, the growth was 36%.

`O=C(CSc1nc2sc3c(c2c(=O)n1-c1ccc(Cl)cc1)CCCC3)Nc1nc(-c2cccc(Br)c2)cs1`: the growth is 49%.

For the compound `COc1ccc(C(C)=O)c(OC)c1`, the growth is 99.7%.

`COc1cccc(-c2nc3occn3c2-c2ccnc(NCCCNS(=O)(=O)c3ccc(C(F)(F)F)cc3)n2)c1`: the growth was 75.3%.

Take `C=C1C(=O)O[C@H]2[C@H]1CC/C(C(=O)NCCCCCNC(=O)/C1=C/CC[C@@]3(C)O[C@H]3[C@H]3OC(=O)C(=C)[C@@H]3CC1)=C\CC[C@@]1(C)O[C@@H]21`: the growth was 106%.

For the compound `C=C1C(=O)O[C@H]2[C@H]1CC/C(COC(=O)NCc1c[nH]c3ccc(F)cc13)=C\CC[C@@]1(C)O[C@@H]21`, the growth was -87.3% (active).

Take `Cc1cc2nc3c4cccc(O)c4n(CCN(C)C)c3nc2cc1C`: the growth is 13.2%.

With `O=C(Cc1ccccc1)NNc1nc(Cl)nc(N2CCN(C(c3ccccc3)c3ccccc3)CC2)n1`, the growth was 84.4%.

For the next assay, the system named is CCRF-CEM leukemia. Described as above. Conditions: 10 µM unless noted.
Regarding `O=C1OC(Cc2ccccc2)C1c1ccccc1` (stereo not given), the growth is 109%.

As for `O=C1Nc2cc(-c3ccc(NC(=O)c4ccccc4)cc3)ccc2/C1=C/c1ccc[nH]1`, the growth is 92.4%.

For `O=C(N/N=C/c1cc2ccccc2n2nnnc12)Nc1ccccc1`, the growth is 103%.

In the case of `O=C1c2ccc3c4c(ccc(c24)C(=O)N1CCCNCc1ccccc1)C(=O)N(CCCNCc1ccccc1)C3=O`, the growth is -30.5% (active).

For the compound `C=C1C(=O)O[C@H]2[C@H]1CC/C(COC(=O)NCCc1c[nH]c3ccc(OC)cc13)=C\CC[C@@]1(C)O[C@@H]21`, the growth is -6.35% (active).

For `CCOc1ccc(Nc2nc(-c3ccc4c(c3)NC(=O)CO4)cs2)cc1`, the growth was 32.9%.

Consider `COc1ccc(C(=O)c2cc(C)c(OC)c(C)c2)c(OC)c1OC(=O)C(Cl)Cl`, for which the growth is 11.1%.

Turning to `CN(C)c1ccc(Nc2c3ccccc3nc3cc(NC(=O)CCN4CCCC4)ccc23)cc1`, the growth was -15% (active).

With `Cc1nc(N)nc(N[C@@H](C)c2nc3cccc(NCc4ccc(C(=O)NO)cc4)c3c(=O)n2-c2ccccc2)n1`, the growth was 23.2%.

In the case of `COc1ccc(C/C(=C(\C)c2ccc(OCCN3CCCC3)cc2)c2ccc(OCCN3CCCC3)cc2)cc1`, the growth is 0.621% (active).

`NC(=NCCCOc1ccc(F)cc1)Nc1ccc(Cl)cc1`: the growth is 49.7%.

`CCCOC(=O)N[C@H]1CCc2c(Cl)c(OC)c(OC)c(OC)c2-c2ccc(SC)c(=O)cc21`: the growth is 7.4% (active).

Regarding `N#Cc1c(NC(=O)NCc2ccccc2)sc2c1CCCC2`, the growth was 16.6%.

For `NCCCCCCNc1cc(-c2cccc(OC(F)(F)F)c2)nc2ccc(N3CCCC3)cc12`, the growth is -32.2% (active).

Take `C[C@H]1[C@H](C)CC[C@]2(C(=O)NCC#CCN3CCN(C)CC3)CC[C@]3(C)C(=CC[C@@H]4[C@@]5(C)Cc6c([nH]c7ccccc67)C(C)(C)[C@@H]5CC[C@]43C)[C@H]12`: the growth is 66.7%.

Take `N#Cc1c(NCc2ccccc2I)sc2c1CCCCC2`: the growth is 94.4%.

As to `CN1C(=O)NC(c2ccc3c(c2)OCO3)C=C1c1ccccc1` (stereo not given), the growth is 87.2%.

As for `COc1cc(/C=C\C(=O)O)ccc1OCc1ccccc1`, the growth is 98.3%.

For `CCN(CC)c1ccc(/C=N/NC(=O)CSc2nc3ccccc3c(=O)n2Cc2ccc(S(N)(=O)=O)cc2)c(O)c1`, the growth was 10.8%.

Take `Cc1ccc(S(=O)(=O)NNC(=O)/C(=C\c2ccc(Cl)cc2)c2nc3ccccc3s2)cc1`: the growth is 83.6%.

`CCOC(=O)[C@@H]1CCCN(S(=O)(=O)c2ccc(S(=O)(=O)N(CC)CC)c(F)c2)C1`: the growth is 85.1%.

As for `Cc1ccc(CNc2c3ccccc3nc3cc(NC(=O)CCN4CCCC4)ccc23)cc1`, the growth was -31.5% (active).

`COc1ccc(CC(C)=C(c2ccc(OCCN3CCCCCC3)cc2)c2ccc(OCCN3CCCCCC3)cc2)cc1`: the growth is -57.9% (active).

In the case of `CCCCNC(=O)Oc1ccc(/C(=C(\C)c2ccccc2)c2ccc(OCCN3CCCCC3)cc2)cc1`, the growth is 66.3%.
